Test results reported in PubChem BioAssay AID1159580 (chemical genetic matrix, 2015).
“And” between values parts separate entries of the source, which are not always exact repeats. Identical values can stand only once. Hit rate of the full screen: of about 5,500 compounds, about 2,000 (36%) were called active. About 18% were inconclusive and are not listed. Cut-off read from the data, not from the text of the source: active = normalized growth mostly below about 0.91 (no sharp cut-off); inconclusive = no clear call, values can overlap the other calls; inactive = mostly above about 0.92. Some of the results follow.

Experiment: chemical genetic growth profiling, strain panel (AID 1159580);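 note: tested at 20 µM; growth read once vehicle control cultures reached saturation at 30 °C; 1 = growth at the plate median or of vehicle wells; lower values mean less growth of the strain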
Conditions: growth OD

Measured: normalized growth

COc1ccc(Cc2nccc3cc(OC)c(OC)cc23)cc1OC
inactive: S. cerevisiae deletion strains, locus YJR066W, strain TOR1, active compounds read low 0.975 | S. cerevisiae deletion strains, locus YJR075W, strain HOC1, active compounds read low 0.995 | S. cerevisiae deletion strains, locus YKL009W, strain mrt4, active compounds read low 0.984 | S. cerevisiae deletion strains, locus YKL068W, active compounds read low 0.999 | S. cerevisiae deletion strains, locus YKL085W, strain MDH1 (second series), active compounds read low 0.991 | S. cerevisiae deletion strains, locus YKL085W, strain MDH1, active compounds read low 0.991 | S. cerevisiae deletion strains, locus YKL160W, strain elf1, active compounds read low 1.02 | S. cerevisiae deletion strains, locus YKL190W, strain CNB1, active compounds read low 1.01 | S. cerevisiae deletion strains, locus YKR001C, strain vps1, active compounds read low 0.961 | S. cerevisiae deletion strains, locus YKR026C, strain gcn3, active compounds read low 1 | S. cerevisiae deletion strains, locus YKR091W, strain srl3, active compounds read low 0.998 | S. cerevisiae deletion strains, locus YLL001W, strain dnm1, active compounds read low 1.01 | S. cerevisiae deletion strains, locus YLL026W, active compounds read low 1 | S. cerevisiae deletion strains, locus YLL041C, strain sdh2, active compounds read low 1 | S. cerevisiae deletion strains, locus YLR027C, strain aat2, active compounds read low 0.994 | S. cerevisiae deletion strains, locus YLR039C, strain RIC1, active compounds read low 1 | S. cerevisiae deletion strains, locus YLR058C, strain SHM2, active compounds read low 1.02 | S. cerevisiae deletion strains, locus YLR102C, strain apc9, active compounds read low 0.988 | S. cerevisiae deletion strains, locus YLR113W, strain HOG1, active compounds read low 0.975 | S. cerevisiae deletion strains, locus YLR221C, strain rsa3, active compounds read low 1.01 | S. cerevisiae deletion strains, locus YLR258W, strain gsy2, active compounds read low 1 | S. cerevisiae deletion strains, locus YLR262C, strain YPT6 (second series), active compounds read low 1.01 | S. cerevisiae deletion strains, locus YLR262C, strain YPT6, active compounds read low 1.01 | S. cerevisiae deletion strains, locus YLR268W, strain sec22, active compounds read low 0.967 | S. cerevisiae deletion strains, locus YLR320W, strain mms22, active compounds read low 1.01 | S. cerevisiae deletion strains, locus YLR330W, strain CHS5, active compounds read low 1.01 | S. cerevisiae deletion strains, locus YLR342W, strain FKS1 (second series), active compounds read low 0.996 | S. cerevisiae deletion strains, locus YLR342W, strain FKS1, active compounds read low 1.01 | S. cerevisiae deletion strains, locus YLR357W, strain rsc2, active compounds read low 0.972 | S. cerevisiae deletion strains, locus YLR370C, strain arc18, active compounds read low 0.992 | S. cerevisiae deletion strains, locus YLR371W, strain rom2, active compounds read low 0.999 | S. cerevisiae deletion strains, locus YLR384C, strain iki3, active compounds read low 1 | S. cerevisiae deletion strains, locus YLR418C, strain cdc73, active compounds read low 0.933 | S. cerevisiae deletion strains, locus YML016C, strain PPZ1, active compounds read low 1.01 | S. cerevisiae deletion strains, locus YML032C, strain rad52, active compounds read low 0.977 | S. cerevisiae deletion strains, locus YML120C, strain ndi1, active compounds read low 1 | S. cerevisiae deletion strains, locus YML124C, strain tub3, active compounds read low 0.988 | S. cerevisiae deletion strains, locus YMR058W, strain fet3, active compounds read low 1.01 | S. cerevisiae deletion strains, locus YMR078C, strain ctf18, active compounds read low 0.991 | S. cerevisiae deletion strains, locus YMR125W, strain sto1, active compounds read low 0.994 | S. cerevisiae deletion strains, locus YMR129W, active compounds read low 0.998 | S. cerevisiae deletion strains, locus YMR205C, strain PFK2, active compounds read low 1.02 | S. cerevisiae deletion strains, locus YMR223W, strain ubp8, active compounds read low 0.987 | S. cerevisiae deletion strains, locus YMR231W, strain pep5, active compounds read low 1.01 | S. cerevisiae deletion strains, locus YMR307W, strain GAS1, active compounds read low 0.988 and 0.997 | S. cerevisiae deletion strains, locus YNL067W, strain RPL9B, active compounds read low 1.01 | S. cerevisiae deletion strains, locus YNL071W, strain lat1, active compounds read low 1 | S. cerevisiae deletion strains, locus YNL128W, strain TEP1, active compounds read low 1.01 and 0.977 | S. cerevisiae deletion strains, locus YNL153C, strain GIM3, active compounds read low 1.01 | S. cerevisiae deletion strains, locus YNL175C, strain NOP13, active compounds read low 0.988 | S. cerevisiae deletion strains, locus YNL183C, strain NPR1, active compounds read low 0.946 | S. cerevisiae deletion strains, locus YNL197C, strain WHI3, active compounds read low 0.996 | S. cerevisiae deletion strains, locus YNL209W, strain ssb2, active compounds read low 1 | S. cerevisiae deletion strains, locus YNL224C, strain SQS1, active compounds read low 0.993 | S. cerevisiae deletion strains, locus YNL233W, strain BNI4, active compounds read low 1.02 | S. cerevisiae deletion strains, locus YNL248C, strain rpa49, active compounds read low 0.992 | S. cerevisiae deletion strains, locus YNL250W, strain rad50, active compounds read low 0.985 | S. cerevisiae deletion strains, locus YNL271C, strain bni1, active compounds read low 0.982 | S. cerevisiae deletion strains, locus YNL298W, strain CLA4, active compounds read low 0.999 | S. cerevisiae deletion strains, locus YNL307C, strain MCK1, active compounds read low 0.98 | S. cerevisiae deletion strains, locus YNL322C, strain KRE1 (second series), active compounds read low 1.01 | S. cerevisiae deletion strains, locus YNR049C, strain mso1, active compounds read low 0.999 | S. cerevisiae deletion strains, locus YNR052C, strain pop2, active compounds read low 0.986 | S. cerevisiae deletion strains, locus YOL006C, strain TOP1, active compounds read low 1.02 | S. cerevisiae deletion strains, locus YOL012C, strain htz1 1.11 | S. cerevisiae deletion strains, locus YOL147C, strain pex11, active compounds read low 0.988 | S. cerevisiae deletion strains, locus YOR001W, strain rrp6, active compounds read low 0.965 | S. cerevisiae deletion strains, locus YOR061W, strain CKA2, active compounds read low 1.01 | S. cerevisiae deletion strains, locus YOR069W, strain VPS5, active compounds read low 1.01 | S. cerevisiae deletion strains, locus YOR070C, strain gyp1, active compounds read low 0.999 | S. cerevisiae deletion strains, locus YOR080W, strain dia2, active compounds read low 0.997 | S. cerevisiae deletion strains, locus YOR083W, strain WHI5 (second series), active compounds read low 1 | S. cerevisiae deletion strains, locus YOR083W, strain WHI5, active compounds read low 1.03 | S. cerevisiae deletion strains, locus YOR106W, strain vam3, active compounds read low 1.02 | S. cerevisiae deletion strains, locus YOR136W, strain idh2, active compounds read low 0.998 | S. cerevisiae deletion strains, locus YOR144C, strain elg1, active compounds read low 1 | S. cerevisiae deletion strains, locus YOR184W, strain ser1, active compounds read low 0.984 | S. cerevisiae deletion strains, locus YOR231W, strain MKK1, active compounds read low 0.984 | S. cerevisiae deletion strains, locus YOR265W, strain rbl2, active compounds read low 1 | S. cerevisiae deletion strains, locus YOR270C, strain vph1, active compounds read low 0.998 | S. cerevisiae deletion strains, locus YOR290C, strain snf2, active compounds read low 0.993 | S. cerevisiae deletion strains, locus YOR316C, strain cot1, active compounds read low 1 | S. cerevisiae deletion strains, locus YPL051W, strain arl3, active compounds read low 0.998 | S. cerevisiae deletion strains, locus YPL055C, strain LGE1, active compounds read low 0.983 | S. cerevisiae deletion strains, locus YPL078C, strain atp4, active compounds read low 0.998 | S. cerevisiae deletion strains, locus YPL106C, strain sse1, active compounds read low 1 | S. cerevisiae deletion strains, locus YPL240C, strain hsp82, active compounds read low 1.01 | S. cerevisiae deletion strains, locus YPL241C, strain CIN2, active compounds read low 1.01 | S. cerevisiae deletion strains, locus YPL256C, strain CLN2, active compounds read low 1.02 | S. cerevisiae deletion strains, locus YPR119W, strain clb2, active compounds read low 0.99 | S. cerevisiae deletion strains, locus YPR141C, strain kar3, active compounds read low 0.988 | S. cerevisiae deletion strains, locus YPR163C, strain tif3, active compounds read low 0.974 | S. cerevisiae deletion strains, locus YPR167C, strain met16, active compounds read low 0.991 | S. cerevisiae deletion strains, strain wtn01, active compounds read low 0.985 | S. cerevisiae strains, strain wild type, active compounds read low 1.01
